From PubChem BioAssay
Most compounds without a hit are left out; they make up all but 0.83% or so of the library.
QS inhibitor – inhibitors of bacterial quorum sensing in S. aureus; S. aureus RN6390 RNAIII-GFP reporter, AIP-induced, flow cytometry 3 h; inhibition, % at 2 µM; 0.3% of 24,000 active; AID 527;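 active = share of bacteria positive for the green fluorescent reporter and its mean brightness both inhibited by 50% or more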;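 also: 0% = AIP-stimulated control and 100% = unstimulated bacteria without AIP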
LNCaP diff act – activators of LNCaP prostate cell differentiation. 0.56% of 24,000 active. side scatter shift, % at 10 µM. flow cytometry side scatter, 4 d;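 active = side scatter shift above 30%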;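 also: androgen-responsive LNCaP prostate cancer cells in charcoal-stripped serum medium; percent of cells past a gate set so DMSO wells show 10% shift; higher shift means more granular cells and more differentiation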
* hit, by the source's call; / = no result given.

SMILES	QS inhibitor	LNCaP diff act
Cc1cccc(-n2nc3c(c2NC(=O)CCC2CCCCC2)CS(=O)C3)c1C (stereo not given)	-0.6	2.0
CN(C(=O)c1ccccn1)c1nnc(-c2cccnc2)s1	-0.3	32.0*
Cc1nc2ccccc2c(=O)n1NCc1cc(Br)cs1	-2.0	6.0
CC(=O)c1cccc(NC2c3ccccc3C(=O)N2Cc2ccc3c(c2)OCO3)c1 (stereo not given)	1.2	30.0*
Nc1c(C(O)(C(F)(F)F)C(F)(F)F)ccc2ccccc12	62.8*	19.0
COc1ccc(CNC(=O)c2ccc(NC(=O)C3CCCO3)cc2)cc1 (stereo not given)	0.2	7.0
CC(C(=O)c1ccccc1)n1cnc2ccccc2c1=O (stereo not given)	-1.6	9.0
Cc1cc(NC(=O)C2CCCC2)nc2c1c(=O)oc1ccccc12	54.1*	6.0
O=C(NCCN1CCN(c2ccccc2F)CC1)c1cccn2c(=O)c3ccccc3nc12	-13.6	6.0
O=C(CN(Cc1ccc2c(c1)OCO2)C(=O)CNS(=O)(=O)c1ccccc1)NCc1ccco1	20.9	2.0
Cc1cccn2c(=O)c3cc(C(=O)NC4CCCC4)c(=N)n(C4CCCC4)c3nc12	1.5	19.0
Cc1ccc(Cn2ccc(NC(=O)c3cc(CC(C)C)on3)n2)cc1	1.7	9.0
CCCCN(C)Cc1c(C)[nH]c2ccc(OCC)cc2c1=O	-5.0	5.0
Cc1cc(C)n2nnnc2c1C#N	1.9	37.0*
CC1CN(c2nc3ccccc3nc2C(C#N)C(=O)NCc2ccc3c(c2)OCO3)CC(C)O1 (stereo not given)	-0.6	2.0
CCc1c(C)nc(SCC(=O)Nc2ccc(Br)cc2)[nH]c1=O	79.6*	10.0
CCN(CC)CCNC(=O)c1cc2c(-c3ccc(Cl)cc3)nn(C)c2s1	-0.9	40.0*
COc1ccc(OC)c(Nc2nc(-c3cccs3)cs2)c1	7.7	8.0
Cn1c(=O)cc(OCC(=O)NCCCN2CCN(c3ccccc3F)CC2)c2ccccc21	-4.4	9.0
O=C(Nc1ccc(F)cc1)N(CCCN1CCOCC1)Cc1cc2cc3c(cc2[nH]c1=O)OCO3	9.8	10.0
CCCn1c(C)cc(=O)c2cc(NC(=O)c3ccccn3)ccc21	2.4	9.0
COc1ccc2cc3cc(C(=O)Nc4ccccc4N4CCN(C)CC4)oc3nc2c1	1.2	62.0*
COc1ccc(Cl)c(NC(=O)NCCN2CCN(c3ccccc3)CC2)c1	0.1	18.0
CN(CC(=O)NCc1ccc2c(c1)OCO2)S(=O)(=O)c1ccc(Br)s1	4.8	1.0
CCc1ccc2[nH]c(=O)c(CN(CCCN3CCOCC3)C(=O)Nc3ccc(F)cc3)cc2c1	92.9*	/
SMILES	QS inhibitor	LNCaP diff act
CCn1c(=O)cc(SCC(=O)N2CCN(c3ccccc3OC)CC2)c2ccccc21	0.5	7.0
O=S(=O)(c1ccc2oc(-c3ccncc3)nc2c1)c1ccc2oc(-c3ccncc3)nc2c1	0.1	11.0
Cc1nnc(SCC(=O)Nc2ccc(Br)cn2)[nH]c1=O	-2.4	5.0
CCN(CC)CCNC(=O)c1nn(-c2ccc(C)cc2)c(=O)c2c1c1ccccc1n2C	6.0	36.0*
CN(C)c1ccc(CNC2CC(C)(C)NC(C)(C)C2)cc1	1.0	36.0*
c1csc(Cc2nc(-c3ccc(-n4cccc4)cc3)no2)c1	-3.7	11.0
O=C(COc1ccc(S(=O)(=O)N2CCCC2)cc1Cl)NC1CC1	-0.2	36.0*
O=C(NCCN1CCN(c2ccccc2)CC1)c1cccn2c(=O)c3ccccc3nc12	80.1*	0.0
COc1cc(NC(=O)c2cccc3c2C(=O)N(Cc2cccnc2)C3)cc(OC)c1OC	-2.0	15.0
COc1cccc(-c2nnc3sc(-c4ccc(C)cc4)nn23)c1	-0.6	9.0
O=C(c1ccccc1)c1ccc(N2CCNCC2)cc1	-0.3	41.0*
COc1ccc(-n2ncc3c(N4CCN(c5cccc(C)c5C)CC4)ncnc32)cc1	-1.2	19.0
CCOC(=O)CCC(=O)O[C@H]1[C@H](O[C@@H]2[C@@H](C)[C@H](O[C@H]3C[C@@](C)(OC)[C@@H](O)[C@H](C)O3)[C@@H](C)C(=O)O[C@H](CC)[C@@](C)(O)[C@H](O)[C@@H](C)C(=O)[C@H](C)C[C@@]2(C)O)O[C@H](C)C[C@@H]1N(C)C	51.8*	1.0
O=C1c2ccccc2C(Nc2ccc3c(c2)OCCO3)N1Cc1ccccc1 (stereo not given)	-3.3	9.0
CCOCCCNC(=O)c1cc2c(-c3ccc(Cl)cc3)nn(C)c2s1	-4.6	0.0
COc1ccc(Cl)c(N2CCN(CCCNC(=O)Nc3ccc(C)cc3)CC2)c1	4.0	40.0*
CC1(C)CC(=O)c2cc(OCC(=O)NCCCN3CCN(c4ccccc4F)CC3)ccc2O1	4.6	30.0*
CC1CCCCN1C(=O)Cn1c(=O)n(C2CCCCC2)c(=O)c2ccccc21 (stereo not given)	-3.2	6.0
COc1ccc(Nc2nc(-c3sc(N)nc3C)cs2)cc1	56.2*	14.0
Cn1c(=O)cc(SCC(=O)NCC2CCCO2)c2ccccc21 (stereo not given)	-2.5	13.0
CCN(C(=O)c1c(OC)cccc1OC)c1nnc(-c2cccnc2)s1	-5.8	14.0
CCOC(=O)c1ccccc1NC(=O)Cn1c(-c2nonc2N)nc2ccccc21	17.4	32.0*
Cn1nc(-c2ccc(Cl)cc2)c2cc(C(=O)NCCN3CCOCC3)sc21	1.5	9.0
CCn1c(=O)cc(SCC(=O)NCCCN2CCN(c3ccccc3F)CC2)c2ccccc21	4.2	49.0*
O=C(CN1CCN(C2CCCCC2)CC1)c1ccc2cc[nH]c2c1	-3.3	8.0
SMILES	QS inhibitor	LNCaP diff act
COc1ccc2cc3cc(C(=O)NCCN4CCN(c5ccccc5F)CC4)oc3nc2c1	0.8	4.0
Clc1cccc(-c2nnc3sc(-c4ccccc4)nn23)c1	2.5	32.0*
Cc1cc(NC(=O)Cn2cnc3c2c(=O)n(C)c(=O)n3C)n(-c2ccccc2)n1	-0.4	3.0
O=C(Cn1c(=O)oc2cc(S(=O)(=O)N3CCCCCC3)ccc21)NC1CCCCCCC1	-4.6	24.0
COc1ccc(-c2ccc(-c3noc(-c4ccccc4)n3)c(OC)n2)cc1	11.1	34.0*
COc1ccccc1N1CCN(CCCNC(=O)Nc2ccccc2C)CC1	-8.1	3.0
Fc1ccccc1Cn1nnc2c(-n3ccnc3)ncnc21	-1.6	4.0
CCOC(=O)Cn1c(=O)oc2cc(S(=O)(=O)N3CCc4ccccc43)ccc21	-3.3	8.0
CC1(C)S[C@@H]2[C@H](NC(=O)[C@H](N)c3ccccc3)C(=O)N2[C@H]1C(=O)O	50.3*	0.0
N=c1c(C(=O)NC2CCCC2)cc2c(=O)n3ccccc3nc2n1C1CCCC1	-1.0	68.0*
Cc1ccc(-n2nc(C(=O)NCc3ccco3)c3c4ccccc4n(C)c3c2=O)cc1	-0.8	8.0
COc1ccc(C(=O)Nc2nncs2)cc1S(=O)(=O)N1CC(c2ccccc2)CC1=O (stereo not given)	-2.1	8.0
Cc1cc(C)n(Cc2ccc(F)cc2)c(=O)c1C#N	-1.4	17.0
O=C(c1ccc(N2CCN(C3CC(=O)N(c4ccc(F)cc4)C3=O)CC2)cc1)c1cccnc1 (stereo not given)	-2.0	/
CC1(C)S[C@@H]2[C@H](NC(=O)C(C(=O)O)c3ccccc3)C(=O)N2[C@H]1C(=O)O (stereo not given in full)	-4.5	2.0
COCCNC(=O)C1CCCN(c2nn3c(=O)cc(C)nc3s2)C1 (stereo not given)	5.2	13.0
COc1ccc(Cl)cc1N1CCN(CCNC(=O)Nc2ccccc2C)CC1	0.1	45.0*
